{"source": "PubChem BioAssay (Tox21)", "note": "Calls of active or inactive are those of the source. Calls come from the whole dose curve; as a rule, active = well fitted curve in the direction sought with a large enough effect in the repeat runs; inconclusive = weak or mixed curves; inactive = flat fitted curve, though single readings scatter. % is set by controls: 0 for no effect and ±100 for the full control effect.", "data": [{"experiment": "qHTS assay to test for compound auto fluorescence at 590 nm (red) in HepG2 cells (AID 720674)", "details": "HepG2 autofluorescence, red 540/590 nm, 1 h; series mostly up to 91.3 µM", "source_text": "U.S. Tox21 Program National Center for Advancing Translational Sciences [NCATS] NIH Chemical Genomics Center [NCGC] U.S. Environmental Protection Agency [EPA] National Institutes of Environmental Health Sciences [NIEHS] National Toxicology Program [NTP] U.S. Food and Drug Administration [FDA] Tox21 Assay Overview: Compound auto fluorescence often interferes with screening of the compound library against various biological targets and signaling pathways. Some of these compounds may have fluorophoric properties. Such properties may interfere with the assay outputs resulting in false positives and/or negatives. To decrease such complications and ensure the compound activities are relevant in terms of biological response, the Tox21 10K compound library was screened for auto fluorescence. From the fluorophores used as reporter signals in our screening assays, the auto fluorescence equivalencies of compounds against three fluorophores have been evaluated: Triamterene, Fluorescein and Rose Bengal sodium for blue, green and red fluorescence, respectively. The fluorescence intensities were measured using Excitation/Emission wavelengths at 405/460nm, 485/535nm and 540/590nm for blue, green and red labels, respectively. This assay includes the red fluorescence data.\nTox21 Assay Protocol Summary: 2,000 HepG2 cells in 5 uL of culture medium (MEM containing 10% FBS) per well were dispensed into black wall/clear bottom 1536-well plates using a Multidrop Combi Dispenser (ThermoFisher Scientific, Waltham, MA). The assay plates were incubated overnight at 37 C to allow cell attachment to the well bottom, followed by the transfer of 23 nL compound or DMSO vehicle by a pintool work station (Kalypsys , San Diego, CA). After the assay plates were incubated for 1 hr at 37 C and 5% CO2, fluorescence intensities in the assay plates were measured by an Envision (PerkinElmer, Shelton, CT) plate reader using three labels for measuring blue, green and red fluorescence at […] 460, 535 and 590 nm respectively.", "values": [{"smiles": "CN1C(=O)c2ccccc2C1=O", "outcome": "inactive"}, {"smiles": "CCCC(=O)C(=O)O", "outcome": "inactive"}, {"smiles": "O=C(O)CCc1nc(-c2ccccc2)c(-c2ccccc2)o1", "outcome": "inactive"}, {"smiles": "O=C1NC(=O)c2cc([N+](=O)[O-])ccc21", "outcome": "inactive"}, {"smiles": "CCCCCCCC/C=C\\CCCCCCCCO", "outcome": "inactive"}, {"smiles": "Nc1nc2ccc([N+](=O)[O-])cc2s1", "outcome": "inactive"}, {"smiles": "CCCCN1CCCC1C(=O)Nc1c(C)cc(C)cc1C", "note": "(stereo not given)", "outcome": "inactive"}, {"smiles": "CCCCOc1ccc(OCCCN2CCOCC2)cc1", "fluorescence, relative to Rose Bengal": "-0.141% [at 18.6 µM] (inactive)"}, {"smiles": "CN1CCCN=C1COC(=O)C(O)(c1ccccc1)C1CCCCC1", "note": "(stereo not given)", "outcome": "inactive"}, {"smiles": "CCC1CO1", "note": "(stereo not given)", "outcome": "inactive"}, {"smiles": "Nc1nnc(-c2ccc([N+](=O)[O-])o2)o1", "outcome": "inactive"}, {"smiles": "CC1(C)[C@@H](OC(=O)CCC(=O)O)CC[C@]2(C)[C@H]3C(=O)C=C4[C@@H]5C[C@@](C)(C(=O)O)CC[C@]5(C)CC[C@@]4(C)[C@]3(C)CC[C@@H]12", "fluorescence, relative to Rose Bengal": "-0.342% [at 18.6 µM] (inactive)"}, {"smiles": "CCC(C)(C)OC", "outcome": "inactive"}, {"smiles": "O=C(Cn1ccnc1[N+](=O)[O-])NCCO", "outcome": "inactive"}, {"smiles": "CCOC(=O)[C@H](CCc1ccccc1)N[C@@H](C)C(=O)N(CC(=O)O)C1Cc2ccccc2C1", "outcome": "inactive"}, {"smiles": "CC(=O)Nc1ccc(C)cc1C", "outcome": "inactive"}, {"smiles": "Oc1cccc(Nc2ccccc2)c1", "outcome": "inactive"}, {"smiles": "CC(C)=CCC1C(=O)N(c2ccccc2)N(c2ccccc2)C1=O", "outcome": "inactive"}, {"smiles": "C[C@]12CC[C@@H]3c4ccc(O)cc4CC[C@H]3[C@@H]1CC[C@@H]2OC(=O)CCC1CCCC1", "outcome": "inactive"}, {"smiles": "CCCCC(CC)CN", "note": "(stereo not given)", "outcome": "inactive"}, {"smiles": "CCOC(=O)c1ccc(C#Cc2ccc3c(c2)C(C)(C)CCS3)nc1", "outcome": "inactive"}, {"smiles": "Oc1cc2c(cc1O)[C@H]1c3ccc(O)c(O)c3OC[C@@]1(O)C2", "outcome": "inactive"}, {"smiles": "CC/C=C1/OC(=O)c2ccccc21", "outcome": "inactive"}, {"smiles": "Nc1ccc(N=Nc2ccccc2)c(N)c1", "outcome": "inactive"}, {"smiles": "O=c1c(O)c(-c2ccc(O)cc2)oc2cc(O)cc(O)c12", "outcome": "inactive"}, {"smiles": "CC1=C(Br)C(=O)C(Br)=C/C1=C(/c1ccccc1S(=O)(=O)O)c1cc(Br)c(O)c(Br)c1C", "outcome": "inactive"}, {"smiles": "CO[C@]1(NC(=O)CSC(F)F)C(=O)N2C(C(=O)O)=C(CSc3nnnn3CCO)CO[C@H]21", "outcome": "inactive"}, {"smiles": "Cc1cc(=O)c2c(O)c3c(O)cc(=O)c4c3c3c(cc(O)c1c23)C(C)(C)C=4O", "outcome": "inactive"}, {"smiles": "CN1C[C@H](C(=O)N[C@]2(C)O[C@@]3(O)[C@@H]4CCCN4C(=O)[C@H](Cc4ccccc4)N3C2=O)C[C@@H]2c3cccc4[nH]cc(c34)C[C@H]21", "outcome": "inactive"}, {"smiles": "C[C@H]1c2cccc(O)c2C(O)=C2C(=O)[C@]3(O)C(O)=C(C(N)=O)C(=O)[C@@H](N(C)C)[C@@H]3[C@@H](O)[C@@H]21", "outcome": "inactive"}, {"smiles": "OC(CCN1CCCC1)(c1ccccc1)C1CCCCC1", "note": "(stereo not given)", "fluorescence, relative to Rose Bengal": "0.15% [at 18.6 µM] (inactive)"}, {"smiles": "O=C1c2ccccc2C(=O)N1CCc1noc(-c2ccc(CN3CCCCCC3)s2)n1", "outcome": "inactive"}, {"smiles": "CC=C(Cl)Cl", "outcome": "inactive"}, {"smiles": "O=c1[nH]c2ccc(Cl)cc2o1", "outcome": "inactive"}, {"smiles": "CCCCCCCCOc1ccc(C(=O)O)cc1", "outcome": "inactive"}, {"smiles": "CCC1NC(=O)c2cc(S(N)(=O)=O)c(Cl)cc2N1", "note": "(stereo not given)", "fluorescence, relative to Rose Bengal": "0.403% [at 18.6 µM] (inactive)"}, {"smiles": "COc1ccccc1N1CCN(CCCCNC(=O)c2ccc(-c3ccc(C(C)=O)cc3)cc2)CC1", "outcome": "inactive"}, {"smiles": "C[C@@H](O)[C@H]1C(=O)N2C(C(=O)O)=C([C@H]3CCCO3)S[C@H]12", "outcome": "inactive"}, {"smiles": "O=C(CCc1ccc(O)cc1)c1c(O)cc(O)cc1O", "outcome": "inactive"}, {"smiles": "CCc1ccccc1", "outcome": "inactive"}]}]}
